Source: PubChem BioAssay (NCATS)
Values joined by “and” are separate entries in the source; they are usually repeats but may differ in a detail not shown here. Identical values can stand only once. Records with an inconclusive call do not appear. Entries that show only a call come without a potency. A structure can be active in one record and inactive in another. Active and inactive are the calls of the source. The call rests on the fitted dose curve; in most records, active means well fitted inhibition curve with a large enough effect; inconclusive means small, poorly fitted or top-dose-only effect; inactive means flat fitted curve, though single readings scatter.

What follows are compounds tested against Glutathione peroxidase 1 (Homo sapiens) (UniProt P07203) (assay: Primary qHTS Assay for Inhibitors of Recombinant Selenoprotein Glutathione Peroxidase 1 (GPX1) (AID 1845191; further: nearly all actives have a fitted effect of over 65% in size)). Conditions: recombinant GPX1, GR-coupled NADPH fluorescence, 15 min; series mostly up to 48.8 µM.
In short: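 GR-coupled readout: NADPH consumption tracked by fluorescence, ex 340/em 450 nm, at t=0 and after 15 min at RT. Final mix 10 nM GPX1, 1 mM GSH, 0.5 mM CHP, 0.5 mM NADPH, 100 nM GR, 0.01% BSA, following 30 min enzyme–compound preincubation.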
Potency means the concentration at half of the fitted maximal effect.

Sequence of Glutathione peroxidase 1 (Homo sapiens) (P07203 whole entry, looked up): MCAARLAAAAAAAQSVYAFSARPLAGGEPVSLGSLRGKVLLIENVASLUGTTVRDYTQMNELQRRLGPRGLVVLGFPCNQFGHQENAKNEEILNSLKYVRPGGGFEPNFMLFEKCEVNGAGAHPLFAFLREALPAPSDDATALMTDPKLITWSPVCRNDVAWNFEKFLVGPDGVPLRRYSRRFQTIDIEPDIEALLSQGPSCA

Compound	Potency
CC[C@]1(O)C[C@H]2CN(CCc3c([nH]c4ccccc34)[C@@](C(=O)OC)(c3cc4c(cc3OC)N(C=O)[C@H]3[C@@](O)(C(=O)OC)[C@H](OC(C)=O)[C@]5(CC)C=CCN6CC[C@]43[C@@H]65)C2)C1	inactive
CCCc1cc(=O)[nH]c(=S)[nH]1	inactive
COc1c2occc2cc2ccc(=O)oc12	inactive
CN(C)[C@@H](CCOc1cccc2ccccc12)c1ccccc1	inactive
Cc1cccc(CN2CCN(C(c3ccccc3)c3ccc(Cl)cc3)CC2)c1 (stereo not drawn)	inactive
CC(C)c1ccc2oc3nc(N)c(C(=O)O)cc3c(=O)c2c1	22.7 µM (active) and 16.3 µM (active)
Cc1ccc(C(=O)c2cc(O)c(O)c([N+](=O)[O-])c2)cc1	inactive
O=C(OC1C[C@H]2CC[C@@H](C1)[N+]21CCCC1)C(O)(c1ccccc1)c1ccccc1 (stereo partly drawn)	inactive
NS(=O)(=O)c1cc(C(=O)O)c(NCc2ccco2)cc1Cl	inactive
CN(C)c1ccc(O)c2c1C[C@H]1C[C@H]3[C@H](N(C)C)C(=O)C(C(N)=O)=C(O)[C@@]3(O)C(=O)C1=C2O	inactive
CN(C)c1ccc2nc3ccc(=[N+](C)C)cc-3sc2c1	inactive
O=C(NOCC1CC1)c1ccc(F)c(F)c1Nc1ccc(I)cc1Cl	inactive
Nc1nc(Cl)nc2c1ncn2[C@H]1C[C@H](O)[C@@H](CO)O1	inactive
NNc1nncc2ccccc12	inactive
O=C(O)c1cc(=O)c2c(OCC(O)COc3cccc4oc(C(=O)O)cc(=O)c34)cccc2o1	inactive
CC(C)[N+]1(C)[C@@H]2CC[C@H]1CC(OC(=O)C(CO)c1ccccc1)C2 (stereo partly drawn)	inactive
CN(C)CCc1c[nH]c2ccc(Cn3cncn3)cc12	inactive
CC(=O)O[C@H]1C(=O)[C@@]2(C)C([C@H](OC(=O)c3ccccc3)[C@]3(O)C[C@H](OC(=O)[C@H](O)[C@@H](NC(=O)c4ccccc4)c4ccccc4)C(C)=C1C3(C)C)[C@]1(OC(C)=O)CO[C@@H]1C[C@@H]2O (stereo partly drawn)	inactive
COc1cc2nc(N3CCN(C(=O)C4CCCO4)CC3)nc(N)c2cc1OC (stereo not drawn)	inactive

Compound	Potency
Cn1c(NCCN(CCO)CCCc2ccc([N+](=O)[O-])cc2)cc(=O)n(C)c1=O	inactive
O=C(O)CCNC(=O)c1ccc(N=Nc2ccc(O)c(C(=O)O)c2)cc1	inactive
Cc1c(C(=O)NN2CCCCC2)nn(-c2ccc(Cl)cc2Cl)c1-c1ccc(Cl)cc1	inactive
COCCCN1CCC(NC(=O)c2cc(Cl)c(N)c3c2OCC3)CC1	inactive
CN(c1nccc(=O)[nH]1)C1CCN(c2nc3ccccc3n2Cc2ccc(F)cc2)CC1	inactive
COCCCOc1ccnc(CS(=O)c2nc3ccccc3[nH]2)c1C (stereo not drawn)	inactive and 14.3 µM (active)
C=C(c1ccc(C(=O)O)cc1)c1cc2c(cc1C)C(C)(C)CCC2(C)C	inactive
CS(=O)(=O)OCCCCOS(C)(=O)=O	inactive
CCCCC(CC)COC(=O)C(C#N)=C(c1ccccc1)c1ccccc1 (stereo not drawn)	inactive
CCCCN(CCCC)CCC(O)c1cc2c(Cl)cc(Cl)cc2c2cc(C(F)(F)F)ccc12 (stereo not drawn)	inactive
CCc1nc(N)nc(N)c1-c1ccc(Cl)cc1	inactive
Nc1ncn([C@H]2C[C@H](O)[C@@H](CO)O2)c(=O)n1	inactive
COc1ccc(C2(C#N)CCC(C(=O)O)CC2)cc1OC1CCCC1 (stereo not drawn)	inactive
Nc1cccc2c1CN(C1CCC(=O)NC1=O)C2=O (stereo not drawn)	inactive
Clc1ccc(C(Cn2ccnc2)OCc2ccsc2Cl)c(Cl)c1 (stereo not drawn)	inactive
NC(=O)Cc1cccc(C(=O)c2ccccc2)c1N	inactive
Clc1ccc(C(Cn2ccnc2)OCc2ccc(Sc3ccccc3)cc2)c(Cl)c1 (stereo not drawn)	inactive
Cc1cc(C2CCCCC2)n(O)c(=O)c1	inactive
CCC1=C(C)CN(C(=O)NCCc2ccc(S(=O)(=O)NC(=O)NC3CCC(C)CC3)cc2)C1=O (stereo not drawn)	inactive
